Test results from the supplement of paper PMC6555819.

Assays:
Assay in all cases: PBM binding z-score (relative to random genomic background probes); higher = stronger binding; sequences stand for … in GC…GCGATTGACAGCGTAGAATGAAGG
[1] = test system: RARb homodimer (NR concentration 270 nM)
Method in brief: (§1)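 The probes on custom Agilent 4×180K protein-binding microarrays were double-stranded, with 34-nt variable regions bearing direct-repeat seeds, single-nucleotide variants, half-site ablations and random human genomic background sequences. Incubation lasted 1 h with ligand-free nuclear receptor dimers in PBS pH 7.4, 2% milk, 0.02% Triton X-100, 1 mM DTT, 0.2 mg/mL BSA and 0.4 mg/ml salmon testes DNA. Antibodies against each partner (one per run) detected bound dimers, and fluorescence scans were regression-normalized. Binding z-scores take the random background probes as reference.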

[2] = test system: RARg:RXRa (NR concentration 270 nM, RXRa partner concentration 90 nM)
Method in brief: as §1

[3] = test system: RARg homodimer (NR concentration 270 nM)
Method in brief: as §1

[4] = test system: RXRa DBDmut IVT, anti-RXR (DBD mutation: RXRa K156A/R161A, NR concentration 90 nM)
Method in brief: as §1

[5] = test system: RXRa homodimer (NR concentration 180 nM)
Method in brief: as §1

[6] = test system: THRa:RXRa (NR concentration 90 nM, RXRa partner concentration 90 nM)
Method in brief: as §1

[7] = test system: THRa homodimer (NR concentration 90 nM)
Method in brief: as §1

[8] = test system: VDR homodimer (NR concentration 270 nM)
Method in brief: as §1

| Sequence | PBM binding z-score [1] | PBM binding z-score [2] | PBM binding z-score [3] | PBM binding z-score [4] | PBM binding z-score [5] | PBM binding z-score [6] | PBM binding z-score [7] | PBM binding z-score [8] |
| --- | --- | --- | --- | --- | --- | --- | --- | --- |
| CCGACTGGGGCATAAGGATACCATAAGCCAGCCC | -0.129 | -0.00817 | 0.301 | -0.682 | 0.0556 | 0.92 | 0.5 | -0.401 |
| GCTCGGAGGACAAAGTCAGAGCTTTGTCCGTAGA | -0.0434 | -0.436 | -0.0287 | -0.569 | -0.989 | 0.05 | -0.629 | -0.348 |
| ACTAATAGTTGAGACGAGGGCAACCGATAGGTTG | 1.37 | 0.936 | 1.15 | 0.345 | 0.834 | 3.43 | 0.12 | 0.709 |
| TCTAGTTGGTCACGGAGGTCACACCCGACGGGTA | 3.93 | 4.53 | 4.61 | 0.865 | 4.68 | 3.44 | 2.28 | 3.22 |
| ATATCTAGGTAACAAGTTCAGTGAAAGAGAGGAC | 1.93 | 1.25 | 1.51 | 1.36 | 1.03 | 1.49 | 0.951 | 2.85 |
| GCAGACAGGTGAAACGCAAGTAACTCAGGGTGGC | -0.222 | 0.227 | 0.311 | -0.514 | 0.606 | 0.23 | -0.701 | -0.62 |
| CCTCGGAGGACAGTAGGTCAGAGCTGTCCGCTTT | 2.39 | 2.09 | 2.06 | 0.0907 | 0.614 | 1.43 | -0.152 | -0.282 |
| CTCGAAAGGTCGGTTGATGTGAGTATACGGATAA | 1.8 | 2.39 | 2.37 | 0.767 | 1.96 | 2.01 | -0.0197 | 0.986 |
| CCTCGGAGGACAACAGGAGGTAAGAGCTGCCAGA | 0.361 | 0.652 | 1.09 | -0.216 | -0.00959 | 0.811 | -0.12 | -0.145 |
| GTACCAAGGTGAATAGGGCGTTGATGAGTAGGCG | 1.21 | 1.13 | 0.952 | -0.247 | 0.599 | 1.36 | 0.767 | 0.221 |
| ATCTCTAGGTACAGTTCAGTGAAAGATCGATAGA | 0.899 | 0.55 | 0.987 | 1.95 | 0.449 | 0.634 | 0.0799 | 1.77 |
| AGTCAAAGTTCATCTAGGTAACCTAAGATATGCT | 4.08 | 5.61 | 6.14 | 4.79 | 4.87 | 3.21 | 0.817 | 5.75 |
| CTCGAAAGGTCGTGCTCAGGTGAGTAGACCAAAC | 2.36 | 5.23 | 3.76 | 1.79 | 4.83 | 3.96 | 0.703 | 0.392 |
| TAGCCTAGGTCAGATGGGGCCAGTATACGCTATA | 2.71 | 2.98 | 3.65 | -0.279 | 1.62 | 4.6 | 0.386 | 0.0236 |
| CCGAGTGGGTTATGGGGCATTCAGGCAACGGTGA | 0.766 | -0.124 | -0.0615 | -1.08 | 0.212 | 0.303 | 0.614 | 0.328 |
| CCTGACAGGTGAAAGGTAACTCAGTCTGGTACGC | 0.705 | 1.41 | 0.684 | -0.145 | 1.95 | 0.905 | -0.332 | -0.107 |
| TCTTGTAGATCAATAGAGCTTAAGAAAGTGCGCT | -1.12 | -0.405 | -0.425 | -0.034 | -0.343 | -0.676 | -1.11 | -0.773 |

| Sequence | PBM binding z-score [1] | PBM binding z-score [2] | PBM binding z-score [3] | PBM binding z-score [4] | PBM binding z-score [5] | PBM binding z-score [6] | PBM binding z-score [7] | PBM binding z-score [8] |
| --- | --- | --- | --- | --- | --- | --- | --- | --- |
| CCTACTGGGCCAACAGGTCATTGATATCAACGTT | 2.5 | 2.56 | 2.13 | 0.159 | 1.91 | 1.63 | 0.207 | 0.761 |
| ATCGCTAGGTAAAAGTTCAGTGAATCCCGAGGAT | 2 | 1.37 | 1.46 | 0.265 | 1.64 | 0.795 | -0.348 | 1.16 |
| CATACTGGGCCAAAAAGGTCATTGATGCCGATAA | 4.48 | 4.89 | 4.82 | 1.25 | 5.11 | 3.14 | 0.641 | 3.14 |
| TCTTGTAGATCAACAGGAGATTAAGAAAGATCGA | -1.12 | -0.112 | -0.181 | 0.2 | 0.147 | -0.777 | -1.13 | -0.417 |
| GCTTGTACATCAAGGTTAAGAAAGACTAAGCTAA | 0.275 | 0.435 | 0.375 | -0.122 | 0.599 | 0.997 | -0.187 | -0.281 |
| AGAATGAGGTTATTAAGATCAGGGTATTGCGGTC | 0.948 | 1.09 | 0.753 | 1.79 | 1.62 | 2.17 | 0.854 | 1.29 |
| CGAACGAGGGCATGAGTGGATAGCAAATGCCGAT | 0.496 | 1.27 | 1.61 | 2.02 | 0.916 | 1.04 | -0.129 | 0.792 |
| CCGACTGGAGCAGAAAGGTTACCATACCATCCGG | 2.03 | 1.32 | 0.946 | -0.179 | 1.8 | 0.977 | -0.2 | 0.282 |
| TAGCCTAGGACATGGGCCAGTATACCACGCGAAC | -0.0727 | -0.00552 | 0.0243 | -0.981 | -0.0222 | 0.476 | 0.11 | -0.526 |
| ATCTCTAGGTAAAAATAGTTCAGTGAATGCAAAT | 1.13 | 1.01 | 0.9 | 0.16 | 0.292 | 0.72 | 0.138 | 0.549 |
| ACTAGCAGGCCAAGTTTGGGTCGCTCAAACAAAG | 0.422 | 0.182 | -0.0192 | -0.368 | -0.399 | 0.704 | -0.599 | -0.503 |
| TCATATAGATAAAAGGTGAAAGTCGGTGTGGTAA | 1.53 | 1.23 | 0.872 | 2.07 | 2.41 | 1.24 | 0.0496 | 0.309 |
| TCTTGTAGATCAAGCCGGTTAAGAAAGCCTGAGT | 0.000492 | -0.162 | -0.393 | 0.918 | 0.161 | -0.0654 | -0.203 | 0.0355 |
| ACTAGCAGGCCAAGGGTCAATCAAGATTAGTCCG | 3.46 | 4.36 | 3.8 | 0.567 | 4.62 | 2.76 | -0.086 | 0.551 |
| TCGAGTAGGTTAGTCGGGCCATTCAGCCAACATA | -0.0179 | -0.285 | -0.251 | -0.153 | -0.135 | 0.516 | -0.252 | -0.149 |
| CCAGACAGGTGAAAAGGTAACTCAGCCTCGATTA | 1.49 | 1.96 | 0.973 | 0.272 | 1.52 | 0.971 | 0.514 | -0.0428 |
| CAGACTAGGTCAAGAGGTCAAAGTCCGCTTCCCG | 5.34 | 8 | 7.45 | 2.6 | 7.71 | 4.23 | 2.26 | 3.84 |
